A selection: hits, their analogues and other compounds. The true share with any hit is near 3.5%.
TR SRC2 fluor cs: Texas Red fluorescence interference in TRb-SRC2 counter-screen; Potency, µM (top dose mostly 106 µM); TRb/SRC2 Texas Red total fluorescence interference; AID 1479; actives 0.29% (n = 280,000); active = well fitted curve in either direction with a large enough effect; inconclusive = small, poorly fitted or top-dose-only effect
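Human TRb ligand-binding domain at 0.6 uM with 20 nM Texas Red SRC2 peptide in Tris buffer containing 1 uM T3 and 5% DMSO, incubated with compound 5 h at ambient temperature. Total fluorescence (555/632 nm) calculated as parallel + 2 × perpendicular.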
Tau fluor counter: counter-screen for tau fibril formation inhibitors. tau K18 P301L Alexa594 fluorescence, heparin fibrillization. Potency, µM (highest dose often 57.7 µM). actives 0.93% (n = 280,000); note: nearly all actives have a fitted effect of over 55% in size
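Human tau K18 P301L (15 uM unlabeled, 0.24 uM Alexa 594-labeled) in 100 mM sodium acetate pH 7 with 20 uM heparin, 6 hr at 37 C. ThT 30 uM added, 1 hr ambient; Alexa 594 FP and total fluorescence read at 555/632 nm.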
Tau fibril FP: blocks human tau fibril formation measured by polarization; Potency, µM (series often up to 57.7 µM), actives largely listed as inhibitors; actives 0.39% (n = 280,000); K18 P301L tau heparin fibrillization, Alexa594 FP, 6 h; P10636; note: nearly all actives have a fitted effect of over 55% in size
Target sequence (P10636 561-689 P618L limits assumed): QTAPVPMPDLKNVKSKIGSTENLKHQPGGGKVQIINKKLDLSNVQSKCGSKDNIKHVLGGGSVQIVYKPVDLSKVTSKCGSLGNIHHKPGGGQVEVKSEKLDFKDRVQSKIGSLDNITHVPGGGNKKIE
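FP of Alexa 594-tau after heparin (20 uM) induction. Substrate: human K18 P301L, 15 uM unlabeled, 0.24 uM labeled. Buffer 100 mM sodium acetate pH 7. 6 hr, 37 C.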
KDM4E inh: JMJD2E (human) inhibition | actives 1.6% (n = 230,000) | JMJD2E catalytic domain, FDH-coupled NADH fluorescence (FDH is formaldehyde dehydrogenase) | B2RXH2 | AID 2147 | Potency, µM (highest dose often 57.1 µM), usual class: inhibitors; active = well fitted inhibition curve with a large enough effect, not every such curve was filed as active; inconclusive = small, poorly fitted or top-dose-only effect, or another doubt; inactive = no such curve, though single readings can be large or run the other way; note: nearly all actives have a fitted effect of over 50% in size
Target sequence (B2RXH2 1-337 limits assumed): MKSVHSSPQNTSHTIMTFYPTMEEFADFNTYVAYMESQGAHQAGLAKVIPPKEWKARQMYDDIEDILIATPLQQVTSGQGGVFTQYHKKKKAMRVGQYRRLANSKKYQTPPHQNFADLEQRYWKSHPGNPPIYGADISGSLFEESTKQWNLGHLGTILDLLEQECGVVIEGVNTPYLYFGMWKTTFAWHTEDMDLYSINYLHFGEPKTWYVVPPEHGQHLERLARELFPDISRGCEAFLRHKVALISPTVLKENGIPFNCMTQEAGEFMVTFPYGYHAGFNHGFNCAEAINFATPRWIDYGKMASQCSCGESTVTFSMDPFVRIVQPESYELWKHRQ
TRb-SRC2 inh: disrupts binding of human TR beta to SRC2 | P10828 | TRbeta-SRC2 peptide binding, fluorescence polarization; receptor liganded with 1 µM T3 | Potency, µM (doses to about 106 µM), usual class: inhibitors | actives 0.065% (n = 280,000) | AID 1469; note: nearly all actives have a fitted effect of over 50% in size
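Polarization signal, normalized between peptide-alone and full complex controls, measured compound effects on T3-liganded human TRb LBD (0.6 uM) binding 20 nM Texas Red SRC2 peptide after 5 hr.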
Tau fibril ThT: tau fibrillization inhibition (ThT binding); Potency, µM (highest dose often 57.4 µM), usual class: inhibitors; recombinant tau K18 P301L (four-repeat tau fragment), heparin-induced fibrillization, ThT fluorescence; actives 2.1% (n = 270,000); note: nearly all actives have a fitted effect of over 55% in size
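Tau K18 P301L fragment (15 uM unlabeled plus 0.24 uM Alexa 594-labeled) in 100 mM sodium acetate pH 7 with compound, fibrillization induced by 20 uM heparin for 6 hr at 37 C. Thioflavin T (30 uM) added, fluorescence read after 1 hr (ex 450, em 510 nm).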
Each line names hits and unclear results; the compound was inactive in the other large screens; [ ] = remark or other dose. Unless noted, calls come from the whole dose curve; as a rule, active = well fitted curve in the direction sought with a large enough effect; inconclusive = small, poorly fitted or top-dose-only effect, or another doubt; inactive = no such curve, though single readings can be large; an effect the other way counts as inactive or inconclusive.

CN1CCN(S(=O)(=O)c2ccc(NC(=O)Nc3cccc(Cl)c3)cc2)CC1	Tau fluor counter inconclusive, Tau fibril FP 18µM, Tau fibril ThT inconclusive
CCn1c(C)c(C(C)=O)c(N2CCN(c3cccc(Cl)c3)CC2)nc1=S	KDM4E inh inconclusive, Tau fibril ThT inconclusive
O=C(CSc1nc(-c2ccccc2)[nH]c1-c1ccc(F)cc1)NC1CCCC1	Tau fluor counter 28.2µM[quencher] (no result: KDM4E inh)
O=Cc1ccc(-c2ccccc2OC(F)(F)F)o1	none
CN(c1ccccc1)S(=O)(=O)c1nnc(NC(=O)c2ccccc2)s1	Tau fibril ThT inconclusive (no result: KDM4E inh)
Cc1ccc(CN(C)C(=O)c2cc(COc3ccc(F)cc3Cl)on2)o1	Tau fibril ThT inconclusive
O=[N+]([O-])c1cc(S(=O)(=O)C(F)(F)F)ccc1Sc1nc2ccccc2s1	Tau fluor counter 12.6µM[quencher], Tau fibril ThT 15.8µM
Cc1[nH]c2ccc(C(=O)NCC(C)(C)N3CCOCC3)cc2c1C	KDM4E inh inconclusive
CCC(=O)c1ccc(Oc2ccc(C(=O)c3ccc(C)cc3)cc2[N+](=O)[O-])cc1	none
C[C@H](Cc1ccc(O)c(O)c1)[C@@H](C)Cc1ccc(O)c(O)c1	KDM4E inh 14.1µM
O=[N+]([O-])c1ccc(C2=NN(c3ccccc3)C(c3ccco3)C2)cc1 (stereo unspecified)	Tau fibril ThT 5µM
O=C(Nc1ccc2oc(-c3ccncc3)nc2c1)c1ccccc1Cl	none (no result: KDM4E inh)
COc1ccc(N2C(=O)C(Cl)=C(Nc3ccccc3O)C2=O)cc1	Tau fluor counter inconclusive, Tau fibril FP inconclusive, Tau fibril ThT 10µM
CN(C)c1ccc(C(CNC(=O)c2ccc(C#N)cc2)c2c[nH]c3ccccc23)cc1 (stereo unspecified)	Tau fluor counter 14µM[quencher], Tau fibril FP inconclusive, Tau fibril ThT inconclusive
COc1ccc(/C=N/NC(=O)Cc2csc(Nc3cccc(C(F)(F)F)c3)n2)cc1C	Tau fluor counter 18µM[quencher], Tau fibril FP inconclusive, Tau fibril ThT inconclusive
Nc1nn(-c2ccccc2)c(N)c1N=Nc1cccc(F)c1	Tau fibril ThT 10µM
Cc1cc(C)c(NC(=O)Cn2c(=O)n(CC(=O)NCc3ccccc3Cl)c(=O)c3sccc32)c(C)c1	Tau fibril FP inconclusive, Tau fibril ThT inconclusive (no result: KDM4E inh)
COc1cccc(/C=N/Nc2ncnc(Cl)c2N)c1O	KDM4E inh 25µM, Tau fibril ThT inconclusive
O=C1c2ccccc2-c2onc3c(Br)cc(NC4CCCCC4)c1c23	Tau fibril FP inconclusive, Tau fibril ThT 11µM (no result: KDM4E inh)
CC(=O)NCc1ccc(S(=O)(=O)NC(C(=O)O)C(C)C)cc1 (stereo unspecified)	Tau fibril FP inconclusive, Tau fibril ThT 25.1µM
CC(=O)C1=C(C)NC(SCC(=O)c2ccccc2)=C(C#N)C1c1ccco1 (stereo unspecified)	Tau fluor counter inconclusive, Tau fibril ThT 22µM
C(=C\c1ccco1)/C=N/n1cnnc1	Tau fibril FP 31.6µM, KDM4E inh 14.1µM, Tau fibril ThT 25.1µM
O=C(Nc1ccc(-c2csc(Nc3ccccc3)n2)cc1)c1cccc(C(F)(F)F)c1	Tau fluor counter inconclusive, KDM4E inh inconclusive, Tau fibril ThT inconclusive
S=C(Nc1ccccc1)N1CCCCCCC1	none
N/C(=N\OC(=O)c1cccc(F)c1)c1ccccc1	none
O=[N+]([O-])c1ccc(N2CCN(C(=S)NC3CCCCC3)CC2)cc1	Tau fluor counter inconclusive, Tau fibril ThT 10µM
Oc1ccc2ccccc2c1C1Nc2cccc3cccc(c23)N1	Tau fluor counter 14.1µM[quencher], KDM4E inh 28.2µM, Tau fibril ThT 28.2µM
CCSc1nc2c([nH]c3ccccc32)c(=O)n1CC	none (no result: KDM4E inh)
C=CCSC(=C(C#N)C#N)c1cc2c([nH]1)CCCC2	Tau fluor counter inconclusive, Tau fibril ThT 10µM

Assay outcomes: PubChem BioAssay, National Center for Advancing Translational Sciences (NCATS)
